Assay results: a collection of fitness landscapes (doi:10.1126/science.1257360)
Over roughly 140,000 sequences, “enrichment ratio after two sorts for PhoP signalling” has its median near 0; the highest 2% begin near 11. The list comes from a sample in which the highest values are over-represented; it also holds similar and randomly drawn sequences.

B1: PhoQ; a variant is named by its letters at X, in order, P23837 (parent)
chain: MKKLLRLFFPLSLRVRFLLATAAVVLVLSLAYGMVALIGYSVSFDKTTFRLLRGESNLFYTLAKWENNKLHVELPENIDKQSPTMTLIYDENGQLLWAQRDVPWLMKMIQPDWLKSNGFHEIEADVNDTSLLLSGDHSIQQQLQEVREDDDDAEMTHSVAVNVYPATSRMPKLTIVVVDTIPVELKSSYMVWSWFIYVLSANLLLVIPLLWVAAWWSLRPIEALAKEVRELEEHNRELLNPATTRELTSLVRNLNRLLKSERERYDKYRTTLTDLTHSLKTPLXXLQXXLRSLRSEKMSVSDAEPVMLEQISRISQQIGYYLHRASMRGGTLLSRELHPVAPLLDNLTSALNKVYQRKGVNISLDISPEISFVGEQNDFVEVMGNVLDNACKYCLEFVEISARQTDEHLYIVVEDDGPGIPLSKREVIFDRGQRVDTLRPGQGVGLAVAREITEQYEGKIVAGESMLGGARMEVIFGRQHSAPKDE

Variants of: B1
Test: enrichment ratio after two sorts for PhoP signalling (ratio (wild type AVST 3.29)); higher = more functional
Conditions: with PhoP (E. coli)

Row | Variant | enrichment ratio
1 | GAQK | ≤ 0.25
2 | NGQA | ≤ 0.25
3 | VMKG | ≤ 0.25
4 | ILNQ | ≤ 0.25
5 | DMSW | ≤ 0.25
6 | TCQW | ≤ 0.25
7 | LQMI | ≤ 0.25
8 | MMFL | ≤ 0.25
9 | HDFE | ≤ 0.25
10 | WLYA | ≤ 0.25
11 | MQWG | 4.64
12 | MQLA | ≤ 0.25
13 | KYLG | ≤ 0.25
14 | MQLG | 22
15 | SFLG | 10.9
16 | SELG | 25.3
17 | LEAH | 0.895
18 | TEQC | 9.21
19 | FELK | ≤ 0.25
20 | FTPI | ≤ 0.25
21 | MFEY | ≤ 0.25
22 | WMWW | ≤ 0.25
23 | TTSG | 19.5
24 | HFSG | ≤ 0.25

Row | Variant | enrichment ratio
25 | TGSG | 16.4
26 | GGSG | ≤ 0.25
27 | YTSG | ≤ 0.25
28 | TSSG | 14.4
29 | PGSG | ≤ 0.25
30 | NSSG | ≤ 0.25
31 | KQSG | ≤ 0.25
32 | TFSG | 13.9
33 | KSSG | ≤ 0.25
34 | PFSG | ≤ 0.25
35 | MWFY | ≤ 0.25
36 | SQPK | ≤ 0.25
37 | VRWV | ≤ 0.25
38 | SYQC | ≤ 0.25
39 | RTQR | ≤ 0.25
40 | HCSG | ≤ 0.25
41 | GVSG | 7.26
42 | GISG | 8.5
43 | TVSG | 20.3
44 | GNSG | 13.2
45 | SPSG | ≤ 0.25
46 | WDLS | ≤ 0.25
47 | DAKY | ≤ 0.25
48 | NIQR | ≤ 0.25

Row | Variant | enrichment ratio
49 | AQLG | 18.8
50 | AFTG | 5.35
51 | NHLG | ≤ 0.25
52 | THLG | 14.4
53 | AILG | 15.7
54 | KKLG | ≤ 0.25
55 | ADLG | 3.46
56 | APLG | ≤ 0.25
57 | SHLG | 10.8
58 | AFLG | 15.7
59 | AHLG | 6.95
60 | AFFG | ≤ 0.25
61 | MEPF | ≤ 0.25
62 | WCFV | ≤ 0.25
63 | GSFI | ≤ 0.25
64 | RMTQ | ≤ 0.25
65 | YEWD | ≤ 0.25
66 | LWMC | ≤ 0.25
67 | QNWS | 8.87
68 | PPKF | ≤ 0.25
69 | WPCT | ≤ 0.25
70 | SLTH | 5.18
71 | NKDQ | ≤ 0.25
72 | FHGD | ≤ 0.25

Row | Variant | enrichment ratio
73 | YTLG | 6.93
74 | ATLG | 12.3
75 | NMLG | ≤ 0.25
76 | TMLG | 11.6
77 | VRLG | ≤ 0.25
78 | TTLG | 10.6
79 | DMLG | ≤ 0.25
80 | ASLG | 18.2
81 | FSLG | 8.53
82 | RQGG | ≤ 0.25
83 | RQFP | ≤ 0.25
84 | PNPW | ≤ 0.25
85 | RIWK | ≤ 0.25
86 | NTQW | ≤ 0.25
87 | QDPH | ≤ 0.25
88 | RWEP | ≤ 0.25
89 | NMTN | ≤ 0.25
90 | TMTN | 13.4
91 | GHTN | 12.9
92 | VLTN | ≤ 0.25
93 | SQTN | 8.46
94 | KYTN | ≤ 0.25
95 | VHTN | ≤ 0.25
96 | DMTN | ≤ 0.25

Row | Variant | enrichment ratio
97 | AMTN | 27.1
98 | THTN | 4.21
99 | STTN | 19.3
100 | WITN | ≤ 0.25
101 | YVCF | 0.805
102 | PGGT | ≤ 0.25
103 | RGRC | ≤ 0.25
104 | FMKW | ≤ 0.25
105 | TWYE | ≤ 0.25
106 | YSAH | ≤ 0.25
107 | HNNM | ≤ 0.25
108 | QGTS | ≤ 0.25
109 | SVTN | 16.4
110 | GTTN | ≤ 0.25
111 | YTTN | ≤ 0.25
112 | TCTN | 22.5
113 | SPTN | ≤ 0.25
114 | KCTN | ≤ 0.25
115 | KFTN | ≤ 0.25
116 | NETN | ≤ 0.25
117 | TETN | 24.4
118 | VCTN | ≤ 0.25
119 | ATTN | 20.6
120 | DETN | ≤ 0.25

Row | Variant | enrichment ratio
121 | RCRT | ≤ 0.25
122 | YSIQ | ≤ 0.25
123 | WKRH | ≤ 0.25
124 | LAIW | ≤ 0.25
125 | NWSE | ≤ 0.25
126 | LYIV | ≤ 0.25
127 | WHIR | ≤ 0.25
128 | YPIA | ≤ 0.25
129 | GPAN | ≤ 0.25
130 | AKTN | ≤ 0.25
131 | KSTN | ≤ 0.25
132 | AITN | 22.4
133 | FIQE | ≤ 0.25
134 | GTVS | ≤ 0.25
135 | GYMI | ≤ 0.25
136 | GIMI | 25.7
137 | GNVI | 14.7
138 | GIGD | ≤ 0.25
139 | GCVI | ≤ 0.25
140 | GIFA | ≤ 0.25
141 | GNMI | 46.4
142 | GIVI | 6.54
143 | GTMI | ≤ 0.25
144 | EHCK | ≤ 0.25

Row | Variant | enrichment ratio
145 | DQHH | ≤ 0.25
146 | AQEG | ≤ 0.25
147 | LKYY | ≤ 0.25
148 | FGWK | ≤ 0.25
149 | SEER | ≤ 0.25
150 | RPGL | ≤ 0.25
151 | QQNS | 8.87
152 | QLNH | ≤ 0.25
153 | QQSH | ≤ 0.25
154 | QPNH | ≤ 0.25
155 | QENH | 70.4
156 | QQNH | 12.7
157 | HNFM | ≤ 0.25
158 | KEFR | ≤ 0.25
159 | THMP | ≤ 0.25
160 | HPVY | ≤ 0.25
161 | MNCR | ≤ 0.25
162 | RSFL | ≤ 0.25
163 | YTFQ | ≤ 0.25
164 | TIQM | 48.5
165 | TIYM | 2.83
166 | TINY | ≤ 0.25
167 | TINM | 15.1
168 | TITM | 17.6

Row | Variant | enrichment ratio
169 | RIQM | ≤ 0.25
170 | TINS | 9.25
171 | AIQM | ≤ 0.25
172 | TICK | 1.1
173 | TIPM | ≤ 0.25
174 | TIGM | 21.8
175 | TIWM | ≤ 0.25
176 | PGVE | ≤ 0.25
177 | FAIN | 0.294
178 | WTRP | ≤ 0.25
179 | TKVF | 3.68
180 | ANGQ | ≤ 0.25
181 | SYDT | ≤ 0.25
182 | PICE | ≤ 0.25
183 | LWID | ≤ 0.25
184 | FPRV | ≤ 0.25
185 | TRYF | ≤ 0.25
186 | GPCS | ≤ 0.25
187 | NCLV | 1.12
188 | IACL | ≤ 0.25
189 | KACV | ≤ 0.25
190 | AACI | 12.2
191 | AACL | 11.3
192 | AACA | 7.7

Row | Variant | enrichment ratio
193 | ANCV | 3.79
194 | AACE | 6.4
195 | AAAI | 1.63
196 | AANL | ≤ 0.25
197 | AACS | 17.3
198 | AACK | ≤ 0.25
199 | AACV | 16.2
200 | NQPV | ≤ 0.25
201 | KGDN | ≤ 0.25
202 | WHVG | ≤ 0.25
203 | HKAD | ≤ 0.25
204 | LHMM | ≤ 0.25
205 | SKQW | ≤ 0.25
206 | QCCL | ≤ 0.25
207 | LETR | ≤ 0.25
208 | DAMY | ≤ 0.25
209 | MRVV | ≤ 0.25
210 | ASVY | 2.98
211 | KSVV | ≤ 0.25
212 | ASVA | 4.82
213 | ASTD | ≤ 0.25
214 | ASVL | 16.7
215 | ASVV | 14.5
216 | ASHQ | ≤ 0.25

Row | Variant | enrichment ratio
217 | ASRL | ≤ 0.25
218 | ASMQ | 29.9
219 | ASVK | 0.907
220 | ASVT | 15.2
221 | EVAW | ≤ 0.25
222 | DHDV | ≤ 0.25
223 | YAYW | ≤ 0.25
224 | ANRY | ≤ 0.25
225 | RTRT | ≤ 0.25
226 | WPGL | ≤ 0.25
227 | ASVC | 5.25
228 | ASMN | 19.6
229 | ASMG | 17.6
230 | ASVG | 14.7
231 | ASQN | ≤ 0.25
232 | AHAF | ≤ 0.25
233 | ASNL | 4.93
234 | KSAF | ≤ 0.25
235 | ASMW | 5.78
236 | ASMD | ≤ 0.25
237 | ASAF | 15.1
238 | KSVG | ≤ 0.25
239 | VSHV | ≤ 0.25
240 | ELII | ≤ 0.25

Row | Variant | enrichment ratio
241 | DHGN | ≤ 0.25
242 | NHFI | ≤ 0.25
243 | QTFL | 1.72
244 | YDLL | ≤ 0.25
245 | QRFQ | ≤ 0.25
246 | EHKV | ≤ 0.25
247 | LCMI | ≤ 0.25
248 | IHER | ≤ 0.25
249 | LAPE | ≤ 0.25
250 | VIMD | ≤ 0.25
251 | KSMK | ≤ 0.25
252 | ASVM | 12.1
253 | ASSI | 15.8
254 | AITG | 11.5
255 | ASVP | ≤ 0.25
256 | VRSI | ≤ 0.25
257 | ASVI | 5.75
258 | ASRK | ≤ 0.25
259 | ASMA | 2.9
260 | AMTG | 2.78
261 | VHTG | ≤ 0.25
262 | ASMK | 17
263 | YVIL | ≤ 0.25
264 | LYCG | ≤ 0.25

Row | Variant | enrichment ratio
265 | RRIS | ≤ 0.25
266 | NHAY | ≤ 0.25
267 | QIHN | ≤ 0.25
268 | YWDR | ≤ 0.25
269 | YHEQ | ≤ 0.25
270 | IKMW | ≤ 0.25
271 | ASHE | ≤ 0.25
272 | ASIG | 12
273 | KSVE | ≤ 0.25
274 | ASVE | 21.7
275 | ASMV | 7.76
276 | ASWG | ≤ 0.25
277 | ASMI | 13.5
278 | ASMS | 5.31
279 | ASTG | 14.7
280 | ASEG | ≤ 0.25
281 | PNRW | ≤ 0.25
282 | LAVR | ≤ 0.25
283 | IMSG | ≤ 0.25
284 | RHEW | ≤ 0.25
285 | QSKD | ≤ 0.25
286 | VADS | ≤ 0.25
287 | DWYQ | ≤ 0.25
288 | YRSW | ≤ 0.25

Row | Variant | enrichment ratio
289 | MCAS | 14
290 | MMAS | 15.4
291 | MFAS | ≤ 0.25
292 | TMAS | 15
293 | MAAS | 1.31
294 | DMAS | ≤ 0.25
295 | MTAS | 12
296 | ICAS | ≤ 0.25
297 | MKAS | ≤ 0.25
298 | VCAS | ≤ 0.25
299 | KMAS | ≤ 0.25
300 | YTAS | ≤ 0.25
301 | NQNV | ≤ 0.25
302 | NTIL | ≤ 0.25
303 | MCAI | 8.95
304 | GQFV | ≤ 0.25
305 | PTRG | ≤ 0.25
306 | IQLY | ≤ 0.25
